Screening data from PubChem.
An excerpt weighted towards active compounds, which were near 2.2% of everything screened.
ADAM10 inh – inhibitors of human ADAM10; inhibition, % at 7 µM; recombinant ADAM10, EDANS/DABCYL FRET peptide cleavage, 3 h; 370,000 compounds, 0.62% hits;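 active = inhibition above a per-campaign cutoff equal to the mean of compounds falling between control-based bounds plus 3 SD, cut at about 20% in these data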
GC-A act – GC-A (human) enzyme activation | P16066 | HEK293 GC-A cells, cGMP TR-FRET, EC30 ANP; 0% at EC30 ANP, 100% saturating ANP | activation, % at 10 µM | 370,000 compounds, 0.14% hits; in the data active = activation above about 40%
ADAM17 inh – inhibits human ADAM17 | inhibition, % at 6.95 µM | P78536 | recombinant ADAM17, EDANS/DABCYL FRET peptide cleavage | 370,000 compounds, 0.83% hits;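 active = inhibition above the mean of compounds lying between control limits plus 3 SD, set per campaign, cut at about 8.5% in these data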
NPR2 activator – GC-B (human) receptor activation; AID 1920062; 370,000 compounds, 0.11% hits; activation, % at 10 µM; HEK293-GC-B cells, CNP EC30, cGMP TR-FRET; 0% at EC30 CNP, 100% saturating CNP; P20594;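 active = activation at 10 µM reaching about 35% in either raw or pattern-adjusted values, limit read from the data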
proKLK7 act – activators of human kallikrein-7 zymogen. P49862. purified proKLK7, EDANS-DABCYL substrate fluorescence; 100% is mature enzyme control, 0% vehicle. activation, % at 7 µM. 370,000 compounds, 0.9% hits. AID 652039;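 active = activation above the mean of all tested compounds plus 3 SD, computed per campaign excluding outliers beyond control limits, cut at about 13% in these data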
ADAM10 ctr – counter-screen for ADAM17 exosite inhibitors: inhibitors of human ADAM10; 2,900 compounds, 47% hits; shares compounds with ADAM17 inh; AID 743256; inhibition, % at 6.95 µM; recombinant ADAM10, EDANS/DABCYL FRET peptide cleavage, 3 h;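 active = mean inhibition over the triplicate runs exceeds the activity threshold set in the earlier primary screen, cut at about 20% in these data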
ADAM17 confirm – confirmation of inhibitors of human ADAM17. 2,900 compounds, 65% hits. recombinant ADAM17, EDANS/DABCYL QFRET peptide cleavage. inhibition, % at 6.95 µM. shares compounds with ADAM17 inh. AID 743257;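 active = mean inhibition across replicates above the hit cutoff set in the primary screen, cut at about 8.5% in these data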
Each line names hits and unclear results; the compound was inactive in the other large screens (follow-up assays come after a bar, where shown).

CCOc1ccc(-c2c(C(=O)N/N=C/C3CC=CCC3)nnn2-c2nonc2N)cc1 (stereo not given)	ADAM17 inh 9.6 | ADAM10 ctr inactive | ADAM17 confirm inactive
O=C(NCc1ccco1)c1ccc(S(=O)(=O)N2CCCc3ccccc32)cc1	ADAM17 inh 10 | ADAM10 ctr inactive | ADAM17 confirm inactive
O=S(=O)(c1cc2ccccc2s1)n1c(CN2CCOCC2)nc2ccccc21	none
CCC(=O)Nc1ccc(/C(C)=N/NC(=O)c2c(Br)c(C)nn2C)cc1	none
C[C@H](CO)N1C[C@H](C)[C@@H](CN(C)S(=O)(=O)c2cccs2)Oc2ccc(NC(=O)Nc3ccc(C(F)(F)F)cc3)cc2C1=O	ADAM10 inh 29, ADAM17 inh 8.7 | ADAM10 ctr 40 | ADAM17 confirm 23
CN(C(=O)[C@@H]1CC=C[C@@H]2CCN(C3CCCCC3)C(=O)[C@@H]21)c1ccccc1	none (no result: proKLK7 act)
COC(=O)CSc1nnc(-c2ccc(NS(=O)(=O)c3ccc(Cl)s3)cc2)o1	none
CN1CCN(C(=O)/C(=C/c2ccccc2)c2ccccc2)CC1	ADAM17 inh 8.7 | ADAM10 ctr inactive | ADAM17 confirm inactive
COc1ccc(S[C@]2(C(=O)N3CCOCC3)CC(=O)N(c3ccccc3)[C@@H]2c2ccc(OC)cc2)cc1	none
CCOc1ccc(CCNC(=O)c2ccc3[nH]ccc3c2)cc1OCC	none (no result: proKLK7 act)
C/C(=N\NC(=O)c1c(Br)c(C)nn1C)c1ccc(NC(=O)C(C)Oc2ccc(Cl)cc2C)cc1 (stereo not given)	ADAM17 inh 9.1 | ADAM10 ctr inactive | ADAM17 confirm inactive
C=CCNC(=S)NNC(=O)c1ccc(C)c(Cl)c1	ADAM17 inh 12 | ADAM10 ctr inactive | ADAM17 confirm inactive
CN(C)c1ccc(NC(=O)c2ccc(COc3cccc(Cl)c3)o2)cc1	ADAM17 inh 10 | ADAM10 ctr inactive | ADAM17 confirm 12
C=CC[C@@H](CC(=O)N(CCO)Cc1ccccc1)C(=O)N[C@H](COC(=O)[C@H](CC=C)CC(=O)OC(C)(C)C)Cc1c[nH]c2ccccc12	ADAM17 inh 9.9 | ADAM10 ctr 48 | ADAM17 confirm 23
COc1cc(-n2c(C)nc3cc(C(=O)N4CCCCC4)ccc32)cc(OC)c1OC	none
CC(C)c1c(C(=O)N/N=C/c2ccc(C(F)(F)F)cc2)nnn1-c1nonc1N	ADAM17 inh 9.8 | ADAM10 ctr 22 | ADAM17 confirm 14
FC(F)(F)c1ccccc1C(C#Cc1ccccc1)NCc1ccc2c(c1)OCO2 (stereo not given)	none
Cc1ccc(-c2cc(C(=O)NN=Cc3c(O)ccc4ccccc34)[nH]n2)cc1C	none
O=S1(=O)c2c(cccc2N2CC[C@@H](O)C2)O[C@H]2CCN1C2	none
CCCCNS(=O)(=O)c1ccc(NC(=O)C(Sc2ccccc2)c2ccccc2)cc1 (stereo not given)	ADAM10 inh 38, ADAM17 inh 17 | ADAM10 ctr 46 | ADAM17 confirm 27
CN(C)c1ccc(-c2csc(C(C)(O)c3ccc(F)c(F)c3)n2)cc1 (stereo not given)	ADAM17 inh 13 | ADAM10 ctr inactive | ADAM17 confirm inactive
COc1ccc(-c2nc(NC(=O)C3CC(=O)N(Cc4ccco4)C3)sc2C)cc1 (stereo not given)	ADAM17 inh 9.1 | ADAM10 ctr inactive | ADAM17 confirm inactive
COc1ccc(NC(=O)C(OC(=O)CNC(=O)c2ccccc2)c2ccccc2)cc1F (stereo not given)	none (no result: proKLK7 act)
CCOc1ccc(N(CC(=O)Nc2c(C)n(C)n(-c3ccccc3)c2=O)S(=O)(=O)c2cccc3cccnc23)cc1	none
COc1cccc(OC)c1C(=O)Nc1cccc(-c2nc3ccccc3[nH]2)c1	ADAM17 inh 8.7 | ADAM10 ctr inactive | ADAM17 confirm inactive
COc1cc(COC(=O)Oc2ccc(CNC(C)=O)cc2OC)c([N+](=O)[O-])cc1OC	ADAM17 inh 10.0 | ADAM10 ctr inactive | ADAM17 confirm inactive
CCCCOCCCNC(=O)C[C@H]1C[C@@]2(C(=O)OC)C(=C[C@H](C(C)(C)C)O[C@@H]2C)N(Cc2ccc(Cl)cc2Cl)C1=O	none
CC(C)C[C@@H](CN1CCC[C@H]1CN1C(=O)C(=O)NC[C@@H]1Cc1ccccc1)N1C[C@H](Cc2ccc(O)cc2)N(CC2CCCCC2)C(=O)C1=O	ADAM17 inh 10 | ADAM10 ctr 20 | ADAM17 confirm 11
O=C1CC2c3cc(Br)ccc3CCN2C(=O)CN1Cc1ccccc1 (stereo not given)	none
COc1ccccc1NCc1nc2ccccc2n1C	none (no result: proKLK7 act)
Cc1ccc(Cn2c(=N)c(C(=O)NC3CCCCC3)cc3c(=O)n4ccccc4nc32)cc1	none
COc1ccccc1/C=C1\SC(=S)N(CCC(=O)NNC(=O)c2ccccc2OC)C1=O	none
CCOC(=O)CC[C@H]1CC[C@]2(CCCN(C(=O)C3CCCC3)C2)O1	none
COc1ccc2oc(-c3ccccc3)c(C(=O)O)c2c1	none
O=C(NC(=S)Nc1ccc(Cc2ccncc2)cc1)c1ccccc1F	ADAM17 inh 12 | ADAM10 ctr inactive | ADAM17 confirm inactive
C[C@@]12C(=O)N(c3cccc(F)c3)C(=O)N1[C@H](c1ccc(Cl)cc1)[C@@H]1C(=O)N(C3CCCCC3)C(=O)[C@@H]12	none
Cc1cc(C)c(S(=O)(=O)Nc2ccc3c(c2)CCC3)c(C)c1	ADAM17 inh 13 | ADAM10 ctr 26 | ADAM17 confirm 12
CCOc1ccc(C(=O)c2nc3c(n2O)CCCC3)cc1	ADAM17 inh 9.8 | ADAM10 ctr inactive | ADAM17 confirm 9.7
O=C(Nc1ccc2c(c1)CCC2)c1cccc(S(=O)(=O)N2CCN(c3ccccc3)CC2)c1	ADAM17 inh 9.1 | ADAM10 ctr 20 | ADAM17 confirm 15
Cc1ccc(C(=O)NC(=S)/C=C2\N(C)c3ccccc3C2(C)C)cc1	ADAM17 inh 18 | ADAM10 ctr 26 | ADAM17 confirm 13
O=C(Nc1ccc(S(=O)(=O)C(F)F)cc1)c1cccc(S(=O)(=O)N2CCOCC2)c1	ADAM17 inh 12 | ADAM10 ctr inactive | ADAM17 confirm 9.0
CCOC(=O)[C@@]12CN(C(=O)OC(C)(C)C)CC=C1N(Cc1ccc(OC)cc1)C(=O)[C@H]2CC(=O)NCCCOC	none
CSc1ccccc1NC(=O)CN(c1cc(C)cc(C)c1)S(C)(=O)=O	none
CC[C@]12c3[nH]c4ccccc4c3CCN1C(=O)C(CC(=O)NCc1ccco1)C[C@@H]2C(=O)N1CCN(C(=O)c2ccco2)CC1 (stereo not given in full)	none
